Bioassay records (PubChem BioAssay)
Shown are actives, neighbours in structure and some others; about 4.7% of the full set was active somewhere.
ADAM17 inh – inhibits human ADAM17; P78536; 370,000 compounds, 0.83% hits; inhibition, % at 6.95 µM; recombinant ADAM17, EDANS/DABCYL FRET peptide cleavage;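 active = inhibition above the mean of compounds lying between control limits plus 3 SD, set per campaign, cut at about 8.5% in these data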;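 note: 0% = DMSO-only wells as the low control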
Target sequence (P78536 215-824 limits assumed): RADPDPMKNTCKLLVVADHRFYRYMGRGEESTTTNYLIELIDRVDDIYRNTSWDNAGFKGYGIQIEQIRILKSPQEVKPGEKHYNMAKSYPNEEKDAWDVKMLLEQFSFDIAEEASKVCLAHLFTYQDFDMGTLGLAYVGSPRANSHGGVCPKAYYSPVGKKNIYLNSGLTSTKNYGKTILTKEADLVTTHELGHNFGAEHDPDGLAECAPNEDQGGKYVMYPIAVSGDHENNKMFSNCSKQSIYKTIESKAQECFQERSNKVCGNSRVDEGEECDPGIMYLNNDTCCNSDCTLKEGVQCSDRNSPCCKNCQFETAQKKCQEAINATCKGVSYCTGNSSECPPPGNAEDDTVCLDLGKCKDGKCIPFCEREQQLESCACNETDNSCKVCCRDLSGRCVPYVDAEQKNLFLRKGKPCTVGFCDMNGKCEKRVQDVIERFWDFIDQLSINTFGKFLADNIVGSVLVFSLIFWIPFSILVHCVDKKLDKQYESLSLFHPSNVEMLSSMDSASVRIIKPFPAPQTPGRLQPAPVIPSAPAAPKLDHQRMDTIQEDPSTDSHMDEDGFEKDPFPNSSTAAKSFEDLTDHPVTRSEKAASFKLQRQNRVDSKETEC
MPTP inh – permeability transition pore inhibition; isolated mouse mitochondria, Ca2+ swelling absorbance, 30 min; inhibition, % at 10 µM; 360,000 compounds, 1.4% hits;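 active = inhibition of 50% or more, scaled per plate between neutral and stimulator controls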;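 note: 0% = DMSO wells given calcium and 100% = 1 mM EGTA wells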
rCAG binder – r(CAG) repeat RNA binding; TO-PRO-1 dye displacement fluorescence; inhibition, % at 3 µM; 370,000 compounds, 1.3% hits; AID 651821;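 active = inhibition above the plate cutoff, the mean of all test compounds on that plate plus 3 SD, cut at about 35% in these data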;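 note: 0% = DMSO alone and 100% = 100 µM mitoxantrone as full dye displacement; higher means more dye released from RNA so lower well fluorescence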
Pemphigus Ab inh – blocks pemphigus antibody binding to human desmoglein-3; DSG3-coupled beads, scFv-anti-DSG3-GFP binding, flow cytometry; active compounds read low; binding (percent of control), % at 10 µM; 310,000 compounds, 0.48% hits; AID 588358;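 active = binding more than 3 SD below its plate's average and above zero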;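 note: hits lower antibody fragment binding to DSG3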
ADAM10 inh – ADAM10 inhibition, QFRET primary screen; AID 720582; O14672; 370,000 compounds, 0.62% hits; inhibition, % at 7 µM; recombinant ADAM10, EDANS/DABCYL FRET peptide cleavage, 3 h;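 active = inhibition above a per-campaign cutoff equal to the mean of compounds falling between control-based bounds plus 3 SD, cut at about 20% in these data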;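 note: 0% = DMSO wells while the 100% control is not disclosed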
proKLK7 act – proKLK7 (human) activation, primary screen; purified proKLK7, EDANS-DABCYL substrate fluorescence; 100% is mature enzyme control, 0% vehicle; activation, % at 7 µM; 370,000 compounds, 0.9% hits;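 active = activation above the mean of all tested compounds plus 3 SD, computed per campaign excluding outliers beyond control limits, cut at about 13% in these data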
Rh123 counter – membrane potential counter-screen of mitochondrial pore inhibitors. shares compounds with MPTP inh. isolated mitochondria, Rhodamine 123 fluorescence. inhibition, % at 10 µM. 5,000 compounds, 78% hits. AID 624504; in the data active = inhibition above about 22%;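 note: 0% = DMSO vehicle and 100% = positive control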
rCAG bind conf – r(CAG) RNA repeat binding, confirmation; shares compounds with rCAG binder; TO-PRO-1 dye displacement fluorescence; inhibition, % at 3 µM; 4,300 compounds, 70% hits;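 active = inhibition above a per-plate cutoff, the mean inhibition of sample wells plus 3 SD, cut at about 35% in these data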;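 note: loss of TO-PRO-1 fluorescence as compound displaces dye from 1x1 AA loop RNA; 0% = DMSO only wells and 100% = 100 µM mitoxantrone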
DNA CAG counter – DNA CAG dye complex inhibition counter-screen; shares compounds with rCAG binder; d(CAG) DNA oligo TO-PRO-1 dye displacement, fluorescence; inhibition, % at 3 µM; 4,300 compounds, 94% hits;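 active = inhibition above its plate's cutoff, the mean test-well inhibition plus 3 SD, cut at about 4.8% in these data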;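 note: 0% = DNA dye mix with DMSO and 100% = 100 µM mitoxantrone; hits displace the dye from DNA and so lower well fluorescence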
Active calls of the source: *; i = inactive; . = not tested or not shown.

SMILES	ADAM17 inh	MPTP inh	rCAG binder	Pemphigus Ab inh	ADAM10 inh	proKLK7 act	Rh123 counter	rCAG bind conf	DNA CAG counter
COCCN1C(=O)C2=C(C1=O)C1N(C)c3ccccc3[C@@]13C[C@@H](CO)N(S(=O)(=O)c1ccc(OC)cc1)C3=N2 (some centres undefined)	-0.1	.	4.7	.	3.5	-0.4	.	.	.
N=c1c(C(=O)NCC2CCCO2)cc2c(=O)n3ccccc3nc2n1Cc1ccc(F)cc1 (centres undefined)	-296.4	-0.4	2.3	.	i	7.3	.	.	.
CC(C)S(=O)(=O)C1=NSC2=NC(=O)/C(=C\c3ccc(-c4ccccc4)o3)C(=N)N21	-6.8	105.8*	38.0*	95.9	-16.2	0.5	68.4*	87.0*	65.8*
O=C(Nc1cccc(Cl)c1)Nc1sccc1-c1nc2ccccc2s1	-18.2	78.3*	35.3*	96.1	-47.0	-239.2	68.6*	27.1	17.6*
O=C(NNc1ncnc2sccc12)c1ccc(Cl)cc1	2.0	31.5	0.4	87.6	2.4	-0.4	.	.	.
CC(/C=C1\SC(=S)N(CCC(=O)Nc2ccccc2O)C1=O)=C\c1ccccc1	1.4	0.2	14.8	88.6	7.5	0.3	.	.	.
O=C(Cc1ccc(Cl)c(Cl)c1)Nc1ccc(S(=O)(=O)Nc2ccon2)cc1	-6.7	.	29.9	.	-5.3	-1.2	.	.	.
Cc1ccc(-c2cc(C(F)(F)F)c(C#N)c(=O)[nH]2)cc1	-273.1	37.1	3.3	107.6	i	8.1	.	.	.
COC(=O)[C@]12C[C@H](CC(=O)N3CCCC3)C(=O)N(Cc3ccc4c(c3)OCO4)C1=C[C@H](COCc1ccccc1)O[C@@H]2C	-5.0	.	0.9	.	-9.4	0.4	.	.	.
C/C(=N\NC(=O)c1cc2ccccc2cc1O)c1cc2ccccc2o1	-2.6	97.5*	50.4*	94.2	-3.4	-0.7	56.8*	39.6*	15.3*
COc1ccc(CC(=O)Nc2nc3ccccc3[nH]2)cc1	-2.0	1.2	-1.4	98.2	9.1	-0.6	.	.	.
N#CC(/C(=N/S(=O)(=O)c1cccs1)c1ccccc1)c1nc2ccccc2[nH]1 (centres undefined)	-1.6	66.0*	42.3*	103.4	3.1	0.3	71.9*	22.8	3.8
CC(C)c1cc(C(=O)NNC(=S)NCc2ccco2)c(O)c(C(C)C)c1	4.3	85.2*	64.7*	101.3	-3.4	-3.0	83.3*	57.7*	24.5*
O=C1CC(c2ccccc2)=NN1c1nc(-c2ccccc2)cs1	0.4	67.2*	65.1*	100.4	0.6	-0.7	41.9*	31.4	15.0*
CCc1cccc(-n2c(C)cc(O)cc2=O)c1	-0.1	.	2.5	.	1.6	-0.5	.	.	.
CCOc1ccccc1NC(=O)Nc1ccccn1	-3.9	1.3	0.1	99.5	0.5	0.3	.	.	.
Cn1cnc2c1c(=O)n(Cc1ccc(Cl)cc1Cl)c(=O)n2C	-3.3	0.0	-3.2	96.3	-2.0	-0.3	.	.	.
CCCSc1nnc(NC(=O)c2sc3nc(-c4cccs4)ccc3c2N)s1	-119.0	75.7*	36.0*	.	-363.9	-0.3	32.3*	68.3*	33.3*
O=S(=O)(Nc1cc(Cl)ccc1-n1cncn1)c1cc(Br)ccc1Br	-1.9	65.8*	57.5*	.	-8.7	0.5	92.8*	56.0*	20.9*
Cc1cc(C)c(NC(=O)CCc2c(C)noc2C)c(C)c1	-2.5	-2.6	-0.4	109.4	-2.7	-0.2	.	.	.
CCCCn1c(NC(=O)c2ccccc2Cl)c(C#N)c2nc3ccccc3nc21	-60.6	96.2*	91.5*	103.7	-215.0	-3.2	69.7*	84.7*	58.3*
CC(C)C[C@H]1COc2cc(Br)ccc2S(=O)(=O)N1Cc1ccc(Cl)cc1	-1.9	.	3.8	.	-1.9	-0.4	.	.	.
Oc1csc(Cc2nc(-c3ccc(-c4ccccc4)cc3)cs2)n1	4.9	2.9	9.2	85.5	-2.3	-1.2	.	.	.
O=C(Cc1csc(NC(=O)Nc2cccc(Cl)c2)n1)NC1CCCC1	-3.7	78.6*	43.9*	96.0	-9.0	-0.4	73.1*	17.7	14.3*
CCOC(=O)NN1C(=O)c2ccccc2NC1c1cccnc1 (centres undefined)	-159.7	-4.5	-0.7	109.4	-473.8	9.3	.	.	.
SMILES	ADAM17 inh	MPTP inh	rCAG binder	Pemphigus Ab inh	ADAM10 inh	proKLK7 act	Rh123 counter	rCAG bind conf	DNA CAG counter
S=C(NCC1CCCCC1)OC1CCC12CCC(c1ccccc1)CC2 (centres undefined)	-1.3	.	3.7	.	-1.8	-0.2	.	.	.
CC1(C(=O)NS(=O)(=O)C2CC2)CCCN(C(=O)c2ccc(F)c(Cl)c2)C1 (centres undefined)	0.2	-0.3	3.3	.	-4.0	0.5	.	.	.
O=C(Cc1ccc(S(=O)(=O)N2CCOCC2)s1)NCCc1ccc(F)cc1	-7.2	-0.9	2.7	109.4	-16.7	-0.4	.	.	.
CCOC(=O)C1=C(CC)Nc2ccccc2N/C1=N\S(=O)(=O)c1cc(Br)ccc1Br	1.6	65.6*	63.1*	103.8	5.6	0.6	82.5*	59.0*	21.2*
COc1cccc(/C=N/Nc2snc(SC)c2C#N)c1O	1.8	99.4*	74.6*	102.6	-0.3	-1.0	86.5*	48.1*	19.0*
CN(C)S(=O)(=O)c1cccc(-c2nn(-c3ccccc3)cc2/C=C2\SC(=S)NC2=O)c1	4.6	97.4*	69.0*	109.6	11.8	0.5	45.3*	88.6*	66.0*
CCN(CC)c1ccc(/C=C2/C(=O)c3ccc(C(=O)O)cc3C2=O)cc1	1.1	71.8*	55.3*	.	0.8	0.4	-34.3	82.3*	47.9*
N#C/C(=N\Nc1cccc([N+](=O)[O-])c1)C(=O)c1ccc(Br)cc1	1.4	92.6*	75.9*	99.8	14.5	-0.8	40.6*	87.0*	52.4*
Cc1ccc2nc(N3C(=O)C(O)=C(C(=O)c4ccco4)C3c3cccs3)sc2c1 (centres undefined)	-1.7	1.8	31.0	132.9	-1.1	-0.2	.	.	.
CC(=O)c1sc(Nc2nc3ccc(F)cc3s2)nc1C	-17.2	70.9*	35.8*	102.8	-55.9	1.4	63.1*	28.2	8.0*
Cc1noc(NS(=O)(=O)c2ccc(NC(=O)Nc3ccc(Cl)c(Cl)c3)cc2)c1C	1.2	84.0*	91.4*	97.8	-0.7	0.2	75.2*	83.5*	52.9*
COC(=O)[C@]12CCCCC=C1N(Cc1ccc(OC)cc1)C(=O)[C@@H]2CC(=O)NCc1ccc(C)o1	-2.1	.	2.3	.	2.9	-0.7	.	.	.
N#C/C(=N\Nc1cccc(C(F)(F)F)c1)C(=O)c1ccsc1	5.5	83.9*	75.8*	116.0	18.4	0.0	57.2*	56.0*	18.3*
CC1(C(=O)NS(=O)(=O)c2ccccc2)CCN1C(=O)Cc1cccc2ccccc12 (centres undefined)	-1.0	1.1	10.9	.	-5.4	0.1	.	.	.
O=C(NCc1ccco1)c1sc(=S)n2c1[nH]c(=O)c1ccccc12	1.1	89.4*	61.9*	98.7	-6.6	0.2	76.7*	65.5*	22.4*
